# Test results: PMC4552634, “A New Set of Chemical Starting Points with Plasmodium falciparum Transmission-Blocking Potential for Antimalarial Drug Discovery” (PLoS ONE, 2015)
# Where two headings read alike, the source gives them in different places. About 3,200 (25%) of roughly 13,000 compounds showed an effect of 50% or more. Some of the results follow.
# System: P. falciparum stage V gametocytes
# Set-up: BacTiter-Glo ATP luminescence viability of purified stage V gametocytes in 384-well plates, per cent inhibition versus DMSO
# Settings: 48 h, 5 µM, inhibitor
Structure (SMILES),% Inhibition [%],% Inhibition (% Inhibition) [%]
O=C(Nc1ccc([N+](=O)[O-])cc1Cl)c1cc2ccccc2cc1O [TCMDC-123517],12.28,–
O=C(C=C1c2ccccc2-c2ccccc21)NC1CCC(CN2CCC(c3c[nH]c4ccccc34)CC2)CC1 (stereo not shown) [TCMDC-139918],–,-14.57
O=C(Nc1ccc(N2CCN(C(=O)/C=C/c3ccccc3)CC2)c(Cl)c1)c1ccc([N+](=O)[O-])o1 [TCMDC-125229],0.8671,–
CC[C@H](C)CNC(=O)c1cncc(-c2ccc(CNCCCc3ccccc3)cc2)c1 [TCMDC-134246],-1.463,–
CC1=C(C(=O)NC2CCC(CN3CCC(c4c[nH]c5ccccc45)CC3)CC2)Cc2ccccc21 (stereo not shown) [TCMDC-139755],–,71.55
Cc1ccc(C(=O)NC2CC2)cc1-c1ccc2c(cnn2S(=O)(=O)c2ccc(F)cc2)c1 [TCMDC-138772],31.89,–
CC(C)NCc1ccc(-c2ccc(NC(=O)c3cccc(Cl)c3)cc2)cc1 [TCMDC-132592],87.86,–
CN1CCN(CCCN(Cc2csc(-c3ccc(CNCc4ccccc4)cc3)n2)C(=O)Nc2cccc(Cl)c2)CC1 [TCMDC-141794],15.5,–
Cc1[nH]c(C)c(-c2ccc(OCCSc3ccncc3)cc2)c(=O)c1Br [TCMDC-135220],64.24,–
Cc1cc(N)nc2cc(CNCCc3ccccc3Br)ccc12 [TCMDC-138095],22.25,–
COc1ccc2ccccc2c1CON1C(N)=NC(N)=NC1(C)C [TCMDC-131789],14.14,–
NC(=O)c1cccc(C(=O)Nc2cccc(-c3cccc(-c4nc5ccc(F)cc5[nH]4)c3)c2)c1 [TCMDC-132198],-10.48,–
COCCn1c(Sc2ccc(C#N)c([N+](=O)[O-])c2)nnc1-c1ccc(N(C)C)cc1 [TCMDC-135613],43.33,–
COc1ccc2nc(-c3cc(-c4ccc(NC(C)=O)cc4)cnc3N)[nH]c2c1 [TCMDC-135365],-4.081,–
O=C(/C=C/c1ccc(Cl)c(Cl)c1)NCCCCCN1CCCN(C(=O)Nc2cc(Cl)cc(Cl)c2)CC1 [TCMDC-135760],-3.132,–
COc1ccc(NC(=O)CSc2nc(-c3ccccc3Cl)ns2)cc1 [TCMDC-123543],61.96,–
N#Cc1ccc(CN2CCC(NC(=O)c3ccc(-c4nnc(-c5cccc6ccccc56)o4)cc3)CC2)cc1 [TCMDC-136131],6.646,–
Cc1cc(OCCCN2CCCCC2)ccc1NC(=O)COc1ccc(Cl)cc1C(=O)c1cc(C#N)cc(C(F)(F)F)c1 [TCMDC-134827],50,–
c1ccc(C(c2ccccc2)N2CCC(NCc3ccc(OCCCN4CCCCC4)cc3)CC2)cc1 [TCMDC-141783],82.14,–
CCC(CCON1C(N)=NC(N)=NC1(C)C)c1ccc(Cl)c(Cl)c1 (stereo not drawn) [TCMDC-131702],42.49,–
CCNc1cc(C(=O)N[C@@H](Cc2ccccc2)[C@H](O)CNC(C)(C)CSCC(C)C)cc(N2CCCC2=O)c1 [TCMDC-134311],69.93,–
CCC(c1ccccc1)c1nn2c(-c3cccs3)nnc2s1 (stereo not drawn) [TCMDC-123825],7.835,–
Cc1nc(-c2cccc(NCc3ccccc3)c2)[nH]c1C [TCMDC-133419],-26.98,–

Structure (SMILES),% Inhibition [%],% Inhibition (% Inhibition) [%]
Cc1cc(NCCCN2CCCC2=O)n2c(nc3ccccc32)c1C#N [TCMDC-124485],-25.7,–
CO/C(=C\C=C\c1cc2cc(Cl)c(Cl)cc2[nH]1)C(=O)NCCCN1CCN(Cc2ccccc2)CC1 [TCMDC-139257],-24.43,–
O=[N+]([O-])c1ccc(-n2nc(Cc3ccccc3)n(Cc3cccc(F)c3)c2=S)c(C(F)(F)F)c1 [TCMDC-135486],73.39,–
O=C(NCCCCN1CCC(c2ccc3c(c2OCCOCCO)CCCC3)CC1)c1ccc(-c2ccc(C(F)(F)F)cc2)cc1 [TCMDC-138762],96.11,–
COc1ccc(Nc2nccc(N3CCC(NC(=O)Nc4cc(C)ccc4C)C3)n2)cc1 (stereo not shown) [TCMDC-133615],-63.4,–
COc1ccc(NC(=O)C2CCN(CCCCCNC(=O)/C=C/c3ccc(Cl)c(Cl)c3)CC2)cc1 [TCMDC-136128],80.86,–
Cc1cccc2nc(-c3ccc(-c4cccc(C(=O)NCCN5CCCC5)c4)s3)[nH]c12 [TCMDC-132317],13.21,–
O=C1c2ccccc2C(=O)N1CCOc1c(Br)cc(Br)cc1CNCCCNc1cc(=O)c2ccccc2[nH]1 [TCMDC-140115],-3.219,–
Cn1ccnc1CNC(=O)c1ccc(-c2ccc(-c3nc4cc(C(F)(F)F)ccc4[nH]3)s2)cc1 [TCMDC-132353],3.481,–
CC1CCN(CCNC(=O)c2ccc3c(=O)n(Cc4ccc(Cl)cc4)c(=S)[nH]c3c2)CC1 [TCMDC-125693],-28.57,–
N=C(N)c1nc2ccccc2s1 [TCMDC-123945],9.097,–
COc1cc(Cc2cnc(N)nc2N)cc(OCCNC(=O)OCc2ccccc2)c1OC [TCMDC-138056],-17.39,–
COc1cc(-c2cnc(N)c(-c3nc4ccccc4[nH]3)c2)cc(OC)c1OC [TCMDC-138793],9.298,–
CCCCC(=O)NC(c1cccs1)c1cc(Cl)c2cccnc2c1O (stereo not shown) [TCMDC-123653],45.79,–
O=c1cc(NCCCNCc2ccc(C(F)(F)F)cc2F)[nH]c2ccccc12 [TCMDC-139427],7.285,–
c1ccc2c(c1)CN(CC1CCOCC1)CC1(CCN(Cc3c[nH]c4cnccc34)CC1)O2 [TCMDC-133380],13.86,–
CN(C)CCC1CCN(CCS(=O)(=O)c2cccc(Nc3ccc(-c4cccc(F)c4)cn3)c2)CC1 [TCMDC-134375],43.14,–
C=CCc1cccc(CN2CCC(c3cc(=O)[nH]c(-c4ccccn4)n3)CC2)c1O [TCMDC-124851],46.78,–
CC(C)NCc1ccc(-c2ccc(-c3nc4cc(C(F)(F)F)ccc4[nH]3)s2)cc1.O=C(O)C(F)(F)F [TCMDC-132745],-79.18,–
CCN(CC)CCCC(C)Nc1c2ccc(Cl)cc2nc2ccc(OC)cc12 (stereo not shown) [TCMDC-125480],101,–
CC1=C(C(=O)NC2CCC(CN3CCC(c4c[nH]c5ccccc45)CC3)CC2)Cc2ccccc21 (stereo not shown) [TCMDC-139765],–,-59.52
Cc1cc(NC(=O)c2cccs2)ccc1OC1CCN(Cc2ccc(F)cc2)C1 (stereo not shown) [TCMDC-133754],20.26,–
Cc1nc2ccc(NC(=O)c3cc(S(=O)(=O)N(C)C)ccc3Cl)cc2s1 [TCMDC-124375],38.91,–

Structure (SMILES),% Inhibition [%],% Inhibition (% Inhibition) [%]
O=C(NC1CCC(CN2CCC(c3c[nH]c4ccccc34)CC2)CC1)c1ccc(-c2ccccc2[N+](=O)[O-])o1 (stereo not shown) [TCMDC-140295],-19.57,–
CN(C)c1ccc(NC(=O)Nc2ccnc3ccccc23)cc1Br [TCMDC-139316],-21.1,–
COc1ccc2nccc([C@@H](O)CN3CCC(NC(=O)Cc4cc5ccccc5s4)CC3)c2c1 [TCMDC-141033],-11.21,–
CN(C)c1ccc(C=C2SC(=O)NC2=Nc2ccccc2)cc1 [TCMDC-123738],34.75,–
O=C(C=C1c2ccccc2-c2ccccc21)NC1CCC(CN2CCC(c3c[nH]c4ccccc34)CC2)CC1 (stereo not shown) [TCMDC-139906],–,-40.53
CCCCCCCN1CC[C@@H](CCCc2ccnc3ccc(OCCCCNC(N)=O)cc23)[C@@H](CC)C1 [TCMDC-139835],110.9,–
COc1cccc(NC(=O)Cn2c(C)c(C#N)c3ccccc32)c1 [TCMDC-125424],84.65,–
Cc1ccc(-n2[nH]c(C)c(N=Nc3cccc(-c4cccc(NC(=O)OC(C)(C)C)c4)c3O)c2=O)cc1C [TCMDC-141045],81.95,–
O=C(NCc1ccc(Cl)c(Cl)c1)c1ccc(-c2nc3cc(F)c(F)cc3[nH]2)cc1 [TCMDC-140460],62.28,–
CNCCNCc1cccc(-c2ccc(-c3nc4ccccc4[nH]3)cc2)c1 [TCMDC-132839],24.41,–
c1ccc(COc2ccc(Nc3ncnc4cnc(-c5ccc(CNc6cccnc6)o5)cc34)cc2)cc1 [TCMDC-137776],19.44,–
CCOc1cc(C)ccc1N1CCN(CCN2CCC(NC(=O)c3ccc(-c4ccc(C#N)cc4)cc3)CC2)CC1 [TCMDC-138866],88.4,–
O=C(/C=C/c1ccc(Cl)c(Cl)c1)NCCCCCN1CCC(NC(=O)c2cccc(Cl)c2)CC1 [TCMDC-135868],49.83,–
Cc1cc(N[C@@H](Cc2ccccc2)C(=O)NCc2cccs2)nc(NCCc2ccccn2)n1 [TCMDC-134747],121.6,–
CCNc1cc(C(=O)N[C@@H](Cc2ccccc2)[C@H](O)CNC2(C)CCCCC2)cc(N2CCCCS2(=O)=O)c1 [TCMDC-134703],93.77,–
O=C(NC(=S)Nc1cc(C(F)(F)F)cc(C(F)(F)F)c1)c1ccc(Cl)cc1 [TCMDC-124077],25.76,–
CN1CCN(c2ccc(Nc3c4ccccc4nc4ccccc34)cc2)CC1 [TCMDC-123912],39.23,–
Oc1ccc2[nH]c(-c3cccs3)nc2c1CN1CCC(N2CCCC2)CC1 [TCMDC-136356],-12.57,–
CN1CCN(c2ccc(-c3cccc(NC(=O)c4cccc([N+](=O)[O-])c4)c3)nn2)CC1 [TCMDC-125452],-8.078,–
CCCC[C@@H](C(=O)NCCc1ccc(Cl)cc1)N1C(=O)CCC1C(=O)Nc1ccc(Cl)c(Cl)c1 (stereo partly shown) [TCMDC-141410],67.56,–
CN(C)CCNCc1cccc(-c2cccc(-c3nc4ccccc4[nH]3)c2)c1 [TCMDC-132680],40.55,–
